PubChem BioAssay (NCI)
About 79,000 compounds went through this panel and 15% of them were active in at least one assay; those are over-represented in the sample as a whole. A number with no mark means an inactive call. Cut-off read from the data, not from the text of the source: active = growth inhibition above about 70%; inactive = the rest.

Assay: NCI Yeast Anticancer Drug Screen. Data for the mlh1 rad18 strain (AID 175)
Details: S. cerevisiae mlh1 rad18 strain growth inhibition; at 50.0 µM; stronger effect = higher value
In short: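 In this whole-cell yeast screen, a strain with altered DNA damage repair is challenged with compound, and its growth is measured against matched vehicle-treated controls.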

Row | SMILES | growth inhibition [%]
1 | C#Cc1cccc(N=Cc2cc(Br)cc(OC)c2O)c1 | 3.95
2 | CCn1c2ccccc2c2ccc(N=Cc3ccc4ccccc4c3)cc21 | 1.3
3 | Cc1cccc(C)c1NN | 24.2
4 | Cc1ccc2c(c1)C(=Nc1ccc(Cl)cc1)C(=O)N2 | 13.1
5 | O=C(Nc1ccccc1)Oc1ccccc1C1CCCCC1 | -20
6 | NC(CS(=O)Cc1ccccc1)C(=O)O (stereo unspecified) | -6.85
